This is part of a sample that, as a whole, favours compounds with a hit. Of some 83,000 tested, about 20% had one in any assay.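 Cells were grown in 96-well plates and exposed to the test compound at a single concentration for 48 hours; results are reported as percent growth, with values below 10 considered active.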 Unmarked numbers belong to inactive results. Activity calls are given as the source filed them.
tested on: NCI-H23 lung; test: NCI-60 one-dose screen, 48 h (100 = growth as untreated, 0 = no growth, -100 = all killed); settings: 10 µM unless noted

| Compound | growth |
| --- | --- |
| Clc1cccc(Cl)c1Nc1ccc2nnc(-c3ccncc3)n2n1 | 95.8% |
| CC(C)(C)[Si](C)(C)OC1[C@@H](CNC(=O)NC(=O)CCl)O[C@@H](n2cnc3c(N)ncnc32)[C@H]1O[Si](C)(C)C(C)(C)C (some centres undefined) | -72.4% (active) |
| CC(=O)Nc1ccc(Sc2ccc([N+](=O)[O-])o2)cc1 | 39.9% |
| CC(C)(C)[Si](C)(C)OC1[C@@H](COC(=O)NC(=O)CCl)O[C@@H](n2cnc3c(N)ncnc32)[C@H]1O[Si](C)(C)C(C)(C)C (some centres undefined) | -45% (active) |
| COc1ncnc2c1ncn2C/C(Br)=C(\Br)CCl | 15.1% |
| O=C1c2ccccc2C(=O)c2c(Nc3ccc(CCO)cc3)ccc(O)c21 | 93.3% |
| COc1ccccc1CNCCCCCCCCCCCCN1C(=O)c2ccc3c4c(ccc(c24)C1=O)C(=O)N(CCCCCCCCCCCCNCc1ccccc1OC)C3=O | -47.6% (active) |
| CC(=O)c1cc(C)c(OC(=O)c2ccccc2)c(C)c1 | 89.8% |
| COC(=O)/C=C1/CCC2C3CCC4=CC(=O)C(Br)CC4(C)C3C(=O)CC12C (centres undefined) | 67.5% |
| O=c1[nH]c(-c2ccccn2)nc2sc3c(c12)CCCCCC3 | 48.7% |
| CC(C)OC1=C(Cl)C(=O)c2ccccc2C1=O | 81.8% |
| CCCCCn1c(=N)n(CC(O)COc2cccc(C)c2)c2ccccc21 (centres undefined) | 7.8% (active) |
| CC1SC(c2cccc(Oc3ccccc3)c2)N(CCc2cccs2)C1=O (centres undefined) | -14.2% (active) |
| CC(C)(C)[Si](C)(C)OC1[C@@H](COC(N)=O)O[C@@H](n2cnc3c(N)ncnc32)[C@H]1O[Si](C)(C)C(C)(C)C (some centres undefined) | 87.9% |
| COc1ccc(-c2csc3c2-n2cccc2C3=O)cc1O | 11.7% |
| O=c1[nH]c(-c2ccncc2)nc2sc3c(c12)CCCCCC3 | 88.5% |
| COc1ccc(-n2c(SCc3cc(OC)c(OC)c(OC)c3)nc3ccc(C)cc3c2=O)c(OC)c1 | 17.8% |
| O=C1NC(=O)C(CSc2ccccc2)(c2ccccc2)N1 (centres undefined) | 97.7% |
| Fc1ccccc1Nc1ccc2nnc(-c3ccncc3)n2n1 | 93.1% |
| CC(C)(C)[Si](C)(C)OC1[C@@H](O[Si](C)(C)C(C)(C)C)[C@@H](CNC(=O)NC(=O)C(F)(F)F)O[C@H]1n1cnc2c(NC(=O)Nc3ccccc3)ncnc21 (some centres undefined) | 86.4% |

| Compound | growth |
| --- | --- |
| Cc1ccc(N=c2nc3sc4c(C)ccc(C)c4n3c(N)c2C#N)cc1 | 90.2% |
| COCCOC1=C(Cl)C(=O)c2ccccc2C1=O | 29% |
| CCOC(=O)C1=C(C)N2C(=NC3=C(CCCC/C3=C\c3ccccc3)C2c2ccccc2)S1 (centres undefined) | 95.5% |
| CCN1CCN(C(=S)SCC(=O)Nc2nc3ccc(OC)cc3s2)CC1 | 100% |
| Oc1ccccc1/C=N/Nc1nc2ccccc2s1 | 59.4% |
| CC(=O)Nc1ccccc1-c1n[nH]c(=O)[nH]c1=O | 102% |
| Oc1ccc2ccccc2c1C1NN=C(c2ccccc2)S1 (centres undefined) | 35% |
| O=c1c2c(=NCCN3CCCC3)cc3c(=O)n(CCCN4CCOCC4)c(=O)c4ccc(c(O)n1CCCN1CCOCC1)c2c4-3 | -49% (active) |
| COc1ccccc1-n1c(SCc2cc(OC)c(OC)c(OC)c2)nc2ccc(Cl)cc2c1=O | 36.1% |
| Nc1c(Br)cc(Br)cc1-c1n[nH]c(=O)[nH]c1=O | 91.3% |
| O=C1C(OCCOc2ccccc2)=C(OCCOc2ccccc2)C(=O)c2ccccc21 | 16.3% |
| O=c1nc(NO)[nH]c(=O)n1Cc1ccccc1 | 105% |
| COc1ccc(-c2nc3sc(C)nn3c2-c2nc3cc(C)c(C)cc3[nH]2)cc1 | 93.9% |
| Cc1ccc2nc(NC(=O)CSC(=S)N3CCN(C)CC3)sc2c1 | 92.4% |
| CC[Si](CC)(CC)OC1[C@@H](O[Si](CC)(CC)CC)[C@@H](CNC(=O)NC)O[C@H]1n1cnc2c(NC(=O)Nc3ccccc3)ncnc21 (some centres undefined) | 51.9% |
| COc1ccc(C2SC(C)C(=O)N2CCc2cccs2)cc1OC (centres undefined) | 76.4% |
| Cc1cc(=O)[nH]n1-c1cc(Cl)ccc1N | 107% |
| c1ccc2cc(Cn3c(-c4ccc5ccccc5c4)[n+](Cc4ccc5ccccc5c4)c4ccccc43)ccc2c1 | -56.2% (active) |
| COc1cc2nc(SCc3cc(OC)c(OC)c(OC)c3)n(-c3ccccc3OC)c(=O)c2cc1OC | 79.9% |
